Data reported in PubChem BioAssay (Tox21).
Records with an inconclusive call do not appear. Calls of active or inactive are those of the source. Calls come from the whole dose curve; as a rule, active = well fitted curve in the direction sought with a large enough effect in the repeat runs; inconclusive = weak or mixed curves; inactive = no such curve, though single readings can be large; an effect the other way counts as inactive or inconclusive.

Tests used:
[1] = A CellTox Green Cytotoxicity Assay to monitor cytotoxicity in HepG2 cells - 32 hour (AID 1224883); settings: CellTox Green fluorescence; series mostly up to 76.8 µM; note: nearly all actives have a fitted effect of over 50% in size; note: potency is the fitted concentration of half-maximal effect
Method in brief: (§1)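 Using 1536-well format, dye-containing HepG2 suspension was seeded, allowed 5 h at 37 C/5% CO2, dosed by pintool with compounds, positive and negative controls, and imaged for fluorescence across 40 h.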

[2] = qHTS RealTime-Glo MT Cell Viability Assay in HEK293 cells - 24 hour (AID 1224886); settings: RealTime-Glo luminescence; series mostly up to 76.8 µM; note: nearly all actives have a fitted effect of over 50% in size; note: potency is the fitted concentration of half-maximal effect; for activity change, negative = cytotoxicity: top concentration of the series differs between compounds
Method in brief: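 HEK293 cells were seeded at 600 cells/well together with NanoLuc luciferase and cell-permeant prosubstrate, preincubated 5 h at 37 C/5% CO2, then given compound in DMSO by pintool. Luminescence from viable-cell prosubstrate reduction was read repeatedly over 40 h.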

[3] = qHTS RealTime-Glo MT Cell Viability Assay in HEK293 cells - 8 hour (AID 1224887); settings: RealTime-Glo luminescence; series mostly up to 76.8 µM; note: nearly all actives have a fitted effect of over 50% in size; note: potency is the fitted concentration of half-maximal effect; for activity change, negative = cytotoxicity: top concentration of the series differs between compounds
Method in brief: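 Viable HEK293 cells reduce a cell-permeant prosubstrate; the product diffuses out and is consumed by NanoLuc in the medium to give light. Compounds went in after a 5 h incubation and plates were read over the treatment course.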

[4] = A CellTox Green Cytotoxicity Assay to monitor cytotoxicity in HEK293 cells - 16 hour (AID 1224888); settings: CellTox Green fluorescence; series mostly up to 76.8 µM; note: nearly all actives have a fitted effect of over 35% in size
Method in brief: (§2)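 Fluorescence intensity, read at 0, 8, 16, 24, 32 and 40 h of compound treatment, reflected dye binding to DNA of dead HEK293 cells; compounds (23 nL, DMSO) were added 5 h after plating cells with reagent.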

[5] = qHTS RealTime-Glo MT Cell Viability Assay in HepG2 cells - 0 hour (AID 1224889); settings: RealTime-Glo luminescence; series mostly up to 76.8 µM; note: nearly all actives have a fitted effect of over 50% in size
Method in brief: (§3)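 HepG2 cells were seeded at 600 cells/well together with NanoLuc luciferase and a cell-permeant prosubstrate, preincubated 5 h at 37 C/5% CO2, then pin-dosed with compounds in DMSO. Nonlytic luminescence from viable cells was read at each time point.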

[6] = A CellTox Green Cytotoxicity Assay to monitor cytotoxicity in HepG2 cells - 0 hour (AID 1224882); settings: CellTox Green fluorescence; series mostly up to 76.8 µM; note: nearly all actives have a fitted effect of over 35% in size
Method in brief: as §1

[7] = A CellTox Green Cytotoxicity Assay to monitor cytotoxicity in HEK293 cells - 8 hour (AID 1224884); settings: CellTox Green fluorescence; series mostly up to 76.8 µM; note: nearly all actives have a fitted effect of over 35% in size
Method in brief: as §2

[8] = qHTS RealTime-Glo MT Cell Viability Assay in HepG2 cells - 16 hour (AID 1224885); settings: RealTime-Glo luminescence; series mostly up to 76.8 µM; note: nearly all actives have a fitted effect of over 50% in size
Method in brief: as §3

[9] = A CellTox Green Cytotoxicity Assay to monitor cytotoxicity in HepG2 cells - 8 hour (AID 1224890); settings: CellTox Green fluorescence; series mostly up to 76.8 µM; note: nearly all actives have a fitted effect of over 45% in size
Method in brief: as §1
% is set by controls: 0 for no effect and ±100 for the full control effect.

CO[C@@H]1[C@@H](OC)[C@H](C)[C@@](O)(CC(=O)O)O[C@H]1[C@H](C)[C@H]1O[C@@]2(CC[C@@](C)([C@H]3CC[C@@](C)([C@@H]4O[C@@H]([C@H]5O[C@](C)(O)[C@H](C)C[C@@H]5C)C[C@@H]4OC4C[C@H](OC)[C@@H](OC)[C@H](C)O4)O3)O2)C[C@H](O)[C@H]1C (stereo not given in full)
inactive: Potency [4] | Potency [5]
active: Potency [1] 9.52 µM | Potency [2] 3.38 µM | Potency [3] 8.49 µM

CCCC(=O)OC(=O)CCC
inactive: Potency [6] | Potency [1] | Potency [7] | Potency [8] | Potency [2] | Potency [3] | Potency [4] | Potency [5] | Potency [9]

CCCCCCCCCCCCCOS(=O)(=O)O
inactive: Potency [6] | Potency [8] | Potency [2] | Potency [3] | Potency [4] | Potency [5] | Potency [9]

c1ccc(CCCc2ccncc2)cc1
inactive: Potency [6] | Potency [7] | Potency [8] | Potency [3] | Potency [5]

CCC(Cl)CC(Cl)C(Cl)C(Cl)C(Cl)C(C)Cl (stereo not given)
inactive: cytotoxicity [6] 0.838% [at 15.8 µM] | cytotoxicity increase [1] 1.37% [at 15.8 µM] | activity change, negative = cytotoxic [8] -2.19% [at 15.8 µM] | activity change, negative = cytotoxicity [5] 1.09% [at 15.8 µM] | cytotoxicity increase [9] 7.16% [at 15.8 µM]

CCNc1nc(N)nc(Cl)n1
inactive: Potency [6] | Potency [1] | Potency [8] | Potency [2] | Potency [3] | Potency [4] | Potency [5]

Cc1ccc(NC(=O)N(C)C)cc1NC(=O)N(C)C
inactive: Potency [6] | Potency [1] | Potency [8] | Potency [2] | Potency [3] | Potency [4] | Potency [5]
